The target in experiment [1] is Luciferin 4-monooxygenase (Photinus pyralis) (UniProt P08659). Kind of experiment: Primary firefly luciferase (FLuc) qHTS assay for identification of artifact compounds. (AID 1845220). Note: nearly all actives have a fitted effect of over 60% in size. Summed up:
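Reaction readout was CCD-imaged luminescence, taken 5 min after adding 10 nM purified firefly enzyme to compound-treated wells holding 10 uM luciferin and ATP in pH 7.6 buffer.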
A general note: qHTS replaces the single test concentration by a dilution series.

Experiment [2] deals with Nanoluciferase (engineered Oplophorus gracilirostris luciferase). Kind of experiment: Primary Nanoluciferase (NLuc) qHTS assay for identification of artifact compounds. (AID 1845222).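 For activity, negative = inhibition: NLuc secreted into diluted conditioned medium of S16 cells; 0% = DMSO and -100% = no enzyme.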 Note: potency is the fitted concentration of half-maximal effect. The essentials: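 Concentration-response data were obtained by luminescence after 5 min with Nano-Glo substrate at 1:100. The enzyme was diluted S16 NLuc-expressing cell medium, preincubated with compound for 15 min at RT. Curves were fitted with a 4-parameter Hill model.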

Experiment [3] in a line: Primary redox qHTS assay for identification of artifact compounds. (AID 1845223).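 Note: 0% = DMSO and 100% = reference compound.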 Summed up:
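Amplex Red (25 uM) and HRP (250 mU/mL) in HBSS, with compounds for 15 min, then 250 uM DTT for 30 min, room temperature, dark. Fluorescence 525/598 nm read; normalized to DMSO and 10 uM DA3003; Hill fit.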

The target of experiment [4] is Phospholipid hydroperoxide glutathione peroxidase GPX4 (Homo sapiens) (UniProt P36969). Kind of experiment: Primary qHTS Assay for Inhibitors of Recombinant Selenoprotein Glutathione Peroxidase 4 (GPX4) (AID 1845192). Note: nearly all actives have a fitted effect of over 65% in size. Note: potency is the fitted concentration of half-maximal effect. Summed up:
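GR-coupled readout: 100 nM GR, 1 mM GSH, 0.5 mM NADPH; NADPH fluorescence (ex 340/em 450 nm) read at t=0 and after 15 min RT. GPX4 200 nM, preincubated 30 min with compound; substrate 0.5 mM CHP.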

A short description of experiment [5]: qHTS drug screen for cell cycle checkpoint inhibitors in PARPi-resistant BRCA-mutant ovarian cancer cell lines. (AID 1963452; calls by dose curve). The following applies: PEO1/OlaR viability, CellTiter-Glo luminescence, 96 h, stronger effect = lower value. Summed up: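 PEO1, PEO4 and PEO1/OlaR ovarian cancer cells, 600 per well, exposed 96 h at 37C to a dilution series. Viability read by CellTiter-Glo luminescence, normalized to DMSO and empty wells; activity summarized as Z-AUC.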

The nature of experiment [6]: Primary fluorescence-based thiol-reactive (MSTI) qHTS assay for identification of artifact compounds. (AID 1845221).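 Note: thiol-reactive compounds lower the probe fluorescence signal; nearly all actives have a fitted effect of over 65% in size.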 The essentials: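 One-hour, room-temperature, dark incubation of compound with 4 uM MSTI in PBS (pH 7.4, 2% DMSO) precedes a fluorescence read at 525 nm excitation, 598 nm emission; Hill-equation fitting yields concentration-response values.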
Experiment [7] is described as follows: qHTS profiling for inhibitors of Plasmodium falciparum proliferation (AID 504749).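 For activity, negative = inhibition: 0% = DMSO vehicle and full inhibition = artemisinin control.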 For all read-outs here: nearly all actives have a fitted effect of over 60% in size. Note: potency is the fitted concentration of half-maximal effect. The following applies: P. falciparum in erythrocytes, SYBR Green DNA, 72 h; for activity, negative = inhibition: at 28.7 µM (top of the series). Summed up:
(§1)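 Parasite proliferation within erythrocytes, 72 h exposure. Endpoint: SYBR Green I fluorescence after overnight lysis at room temperature. Controls: 0.29 uM artemisinin, DMSO.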

For a further experiment, the system named is 3D7. The description is as above. The conditions noted are these: P. falciparum in erythrocytes, SYBR Green DNA, 72 h; series mostly up to 28.7 µM. Summed up:
as §1

Where [8] appears, read: measured here: PEO1 parental Z-AUC.

Molecules are shown by their SMILES. Inconclusive results are not listed. The source made the active and inactive calls. Unless noted, calls come from the whole dose curve; as a rule, active = well fitted curve in the direction sought with a large enough effect; inconclusive = small, poorly fitted or top-dose-only effect, or another doubt; inactive = no such curve, though single readings can be large; an effect the other way counts as inactive or inconclusive.

Sequence of Phospholipid hydroperoxide glutathione peroxidase GPX4 (Homo sapiens) (P36969 whole entry, looked up): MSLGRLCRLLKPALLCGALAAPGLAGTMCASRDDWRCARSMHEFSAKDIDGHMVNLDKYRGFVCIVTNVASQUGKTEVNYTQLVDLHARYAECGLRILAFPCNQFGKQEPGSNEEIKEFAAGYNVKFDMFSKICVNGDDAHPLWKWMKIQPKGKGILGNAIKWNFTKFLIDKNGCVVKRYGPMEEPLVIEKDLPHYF

As to `CC1CC(=O)NN=C1c1ccc(NCC(C)(C)NCC(O)COc2cc(Cl)ccc2C#N)cc1` (configuration not stated), the Potency entry in experiment [1] and in experiment [2] was “inactive” in each case. Further, the compound was classed as inactive in experiment [3].

For `CCC1=C[C@@H]2CN(C1)Cc1c([nH]c3ccccc13)[C@@](C(=O)OC)(c1cc3c(cc1OC)N(C)[C@H]1[C@@](O)(C(=O)OC)[C@H](OC(C)=O)[C@]4(CC)C=CCN5CC[C@]31[C@@H]54)C2`, the Potency entry in experiment [4] is “inactive”. Also, the Z-AUC in experiment [5] is -1.05 (inactive); in experiment [5] (setting [8]), -1.03; in experiment [5] (measured here: PEO4 Z-AUC) it was -1.04.

Turning to `NS(=O)(=O)c1cc2c(cc1Cl)CN(C1CCCCC1)C2=O`, the Potency result in experiment [4] was “inactive”.

Consider `O=C(Nc1ccc(S(=O)(=O)N2CCOCC2)cc1)c1cc(Cl)ccc1NS(=O)(=O)c1ccc(Cl)s1`, for which the Z-AUC was 1.19 (inactive) in experiment [5], 0.998 in experiment [5] (setting [8]) and 1.36 in experiment [5] (measured here: PEO4 Z-AUC).

With `Cc1oc(=O)oc1COC(=O)[C@@H]1N2C(=O)[C@@H](NC(=O)[C@H](N)c3ccccc3)[C@H]2SC1(C)C`, the Potency result in experiment [4] is “inactive”.

For `O=C(O)Cc1ccccc1Oc1ccc(Cl)cc1Cl`, the Potency result in experiment [4], in experiment [1] and in experiment [6] was “inactive” throughout. In experiment [3], the result was inactive.

With `CCCCNc1ccc(C(=O)OCCN(CC)CC)cc1`, the Potency result in experiment [4], in experiment [1], in experiment [6] and in experiment [2] was “inactive” each time. The compound was called inactive in experiment [3].

On to `C[C@H]1C[C@H]2[C@@H]3CCC4=CC(=O)C=C[C@]4(C)[C@H]3C(=O)C[C@]2(C)[C@@]1(O)C(=O)CO`, for which, in experiment [4], the Potency entry was “inactive”. Moreover, the Z-AUC in experiment [5] was 1.47 (inactive); in experiment [5] (setting [8]) it was 0.72; in experiment [5] (measured here: PEO4 Z-AUC) it was 0.786.

Regarding `CCC(C(=O)NC(=O)NC(C)=O)c1ccccc1` (configuration not stated), the Potency result in experiment [4], in experiment [1], in experiment [6] and in experiment [2] was “inactive” in each case. Also, in experiment [3], the result was inactive.

On to `CCCCC(O)/C=C(C)/C=C/C=C/C(=O)N1CCCC1=O` (configuration not stated), for which, in experiment [4], the Potency result is “inactive”.

As for `O=[N+]([O-])c1nccn1CO[C@@H](CO)[C@H](O)CO`, the Potency entry in experiment [4], in experiment [1], in experiment [6] and in experiment [2] was “inactive” in each case. Also, the call in experiment [3] was inactive.

Turning to `C[C@@H](C1=C(CCN(C)C)Cc2ccccc21)c1ccccn1`, the Potency entry in experiment [4] was “inactive”.

With `CN(CC1(C)CCCO1)S(=O)(=O)c1ccc(Cl)c(S(N)(=O)=O)c1` (configuration not stated), the Potency entry in experiment [4], in experiment [1], in experiment [6] and in experiment [2] was “inactive” each time. In addition, the result in experiment [3] was inactive.

For the compound `Nc1ncnc2nc[nH]c12`, the Potency result (in experiment [4]; in the experiment on 3D7) was “inactive” throughout. Further, the activity, negative = inhibition in experiment [7] (parasite line A) was -12.9% (inactive); in experiment [7] (parasite line B), -6.26% (inactive).

Take `CC(C)N(CCC(=O)c1ccc2ccccc2c1)Cc1ccccc1`: the Potency entry in experiment [4], in experiment [1] and in experiment [6] was “inactive” in each case. The Potency in experiment [2] was 1.2 µM (active). Besides, the compound was called inactive in experiment [3]. For the same compound, the values for the Z-AUC in experiment [5], in experiment [5] (setting [8]) and in experiment [5] (measured here: PEO4 Z-AUC) were -1.4 (inactive), -0.867 and -0.853, respectively.

Take `CC[C@@]1(O)C(=O)OCc2c1cc1n(c2=O)Cc2c-1nc1ccccc1c2/C=N/OC(C)(C)C`: in experiment [4], the Potency is 12.6 µM (active).

`Cc1cc(O)c2c(O)c3c(O)cccc3cc2c1`: in experiment [4], the Potency entry is “inactive”.

Turning to `CC1CN(c2cc3c(cc2F)c(=O)c(C(=O)O)cn3-c2ccc(F)cc2F)CCN1` (configuration not stated), the Potency result in experiment [4], in experiment [1], in experiment [6] and in experiment [2] was “inactive” throughout. Moreover, the compound was classed as inactive in experiment [3].

Take `C/C(=C(/OCCOc1ccc(Cl)cc1)c1ccc(Cl)cc1Cl)n1ccnc1`: the Potency result in experiment [4] was “inactive”.

Regarding `O=C1[C@@H]2[C@H]3CC[C@H](C3)[C@@H]2C(=O)N1CCCCN1CCN(c2ncccn2)CC1`, the Potency result in experiment [4], in experiment [1], in experiment [6] and in experiment [2] was “inactive” throughout. The compound was classed as inactive in experiment [3].

As to `CC(=O)Nc1ccn(C2COC(COC(=O)c3ccccc3)O2)c(=O)n1` (configuration not stated), the Potency result in experiment [4], in experiment [1], in experiment [6] and in experiment [2] was “inactive” each time. The result in experiment [3] was inactive.

For `C=CCOc1cc(Cl)ccc1C(=O)NCCN(CC)CC`, the Potency entry in experiment [4], in experiment [1], in experiment [6] and in experiment [2] was “inactive” throughout. Moreover, in experiment [3], the result was inactive.

As to `CCCCCCCCCCCCCCCC[n+]1ccccc1`, the Potency entry in experiment [4] was “inactive”. The Potency is 6.31 µM (active) in experiment [7] (parasite line A), 6.31 µM (active) in experiment [7] (parasite line B) and 4.47 µM (active) in the experiment on 3D7.

For the compound `CC[N+](CC)(CC)CCOC(=O)C(C1CCCC1)C1CCCC1`, the Potency entry in experiment [4] was “inactive”.

(Values after PubChem BioAssay (NCATS).)
